# In PubChem BioAssay:
# The source made the active and inactive calls.
# Experiment: CREB reporter modulators without forskolin, primary screen, cell-based, PC12, CRE-LacZ reporter, unstimulated (AID 1145)
# Conditions: no forskolin, luminescence, 4.5 h, higher = more signal, called active from +8 up or from −8 down
row,Structure (SMILES),z-score
1,COc1cc(C(O)C2C=CC3C(=O)N(C)C(=O)C3N2Nc2ccccc2)cc(OC)c1OC (stereo not drawn),0.246 (inactive)
2,COc1ccc([Si](C)(C)[C@@H]2[C@@H](CC(=O)N3Cc4ccccc4C[C@H]3CO)O[C@]3(C(=O)N(Cc4ccc(N5C(=O)c6cccc7cccc5c67)cc4)c4ccccc43)[C@H]2C)cc1,2.34 (inactive)
3,C=CCC(OC(C)=O)[C@@H]1[C@@H](N(Cc2ccc(-c3cccc(C(F)(F)F)c3)o2)C(=O)c2ccc(-c3ccccc3)cc2)c2cc(OCCCO)ccc2N1C(=O)Cc1ccc2ccccc2c1 (stereo partly drawn),0.572 (inactive)
4,C=CCNC(=O)[C@H]1[C@@H]2C(=O)O[C@@H](c3ccccc3)[C@@H](c3ccccc3)N2[C@@H](c2ccccc2OCCO)[C@]12C(=O)N(C(=O)OCCOC)c1ccc(C#CC3(O)CCCCCC3)cc12,-0.258 (inactive)
5,COc1ccc([Si](C)(C)[C@@H]2[C@@H](CCO)O[C@]3(C(=O)N(Cc4cccc(NC(=O)[C@H](C)O)c4)c4ccccc43)[C@H]2C)cc1,10.2 (active)
6,CCCCC[C@H]1OC[C@@]23C=C(Br)[C@@H](CC12)[C@@]1(CO1)C3=O (stereo partly drawn),0.495 (inactive)
7,C=CCN1Cc2ccccc2[C@@H]2OC(c3ccc(OCCCO)cc3)=N[C@]2(CC=C)C1=O,0.236 (inactive)
8,Cc1ccc(NN2C(C(O)c3c(F)cccc3Cl)C=CC3C(=O)N(C4CCCCC4)C(=O)C32)cc1 (stereo not drawn),-0.0787 (inactive)
9,CCCCC(CC)C(O)C1C=CC2C(=O)N(c3ccccc3)C(=O)C2N1Nc1ccc(C#N)cc1 (stereo not drawn),0.819 (inactive)
10,NC(=O)[C@H]1[C@@H]2C(=O)O[C@@H](c3ccccc3)[C@@H](c3ccccc3)N2[C@@H](c2ccc(OCCO)cc2)[C@]12C(=O)Nc1ccc(C#CCCO)cc12,-0.465 (inactive)
11,CCC1=C2CN(Cc3ccccc3)[C@@H](C(=O)Cc3ccccc3)C2C=CCC1 (stereo partly drawn),-0.142 (inactive)
12,[N-]=[N+]=Nc1ccccc1C[C@]1(C(=O)NCC(O)CO)COC(c2ccc(OCCCO)cc2)=N1 (stereo partly drawn),0.493 (inactive)
13,CCCC=C(CCC)[C@@H](NP(=O)(c1ccccc1)c1ccccc1)c1ccc(-c2ccccc2)cc1,0.204 (inactive)
14,CCOC(=O)C[C@H]1[C@H](OC(=O)c2ccc(C(=O)c3ccccc3)cc2)[C@@H](NC(=O)c2ccc(-c3ccccc3)cc2)c2cc(OCCCO)ccc2N1C(=O)Cc1ccc(OC)cc1,-0.0989 (inactive)
15,CO[C@H]1O[C@H](CO)[C@@H](OC(=O)CCc2ccccc2)[C@@H]2OC(=O)[C@@H](Cc3ccccc3)C/C=C/C[C@H](Cc3ccccc3)C(=O)O[C@@H]12,-0.655 (inactive)
16,CCOC(=O)C1=C[C@@H](c2ccccc2)N(S(=O)(=O)c2ccc(C)cc2)[C@H]1c1ccc(OC)cc1,-0.275 (inactive)
17,[N-]=[N+]=Nc1ccccc1C[C@]1(C(=O)NCCN2CCOCC2)COC(c2ccc(OCCCO)cc2)=N1,0.754 (inactive)
18,COc1ccc([Si](C)(C)[C@H]2[C@H](CC(=O)N3Cc4ccccc4C[C@H]3CO)O[C@@]3(C(=O)N(Cc4ccc(N5CCOC5=O)cc4)c4ccccc43)[C@@H]2C)cc1,1.38 (inactive)
19,CS(=O)(=O)CCOC(=O)C1=CC(c2ccc(CO)cc2)=CC(C2CC2)N(Cc2sc3ccccc3c2Cl)C=C1C(=O)OCCS(C)(=O)=O (stereo not drawn),1.8 (inactive)
20,CCCCNC(=O)c1ccc(C#CC(C)(C)C)c(OC(C)=O)c1,1.78 (inactive)
21,O=C1C2C=CC(C(O)c3ccco3)N(Nc3ccccc3F)C2C(=O)N1c1ccccc1 (stereo not drawn),-0.136 (inactive)
22,COc1cc(NN2C(C(O)c3ccco3)C=CC3C(=O)N(C)C(=O)C32)cc(OC)c1OC (stereo not drawn),0.815 (inactive)
23,COC(=O)[C@@]1(Cc2ccc(F)cc2)[C@H]2c3cc(C(=O)N(C)C)n(CCc4ccc(OC)c(Br)c4)c3C[C@H]2CN1C(=O)c1ccccc1,17.2 (active)
24,CC(C)[Si](C#CCCCC#N)(O[C@H](c1ccccc1)c1cn(Cc2ccccc2)nn1)C(C)C,0.773 (inactive)
25,COCCOC(=O)N1C(=O)[C@@]2(c3cc(C#CC4(O)CCCCCC4)ccc31)[C@H](C(=O)Nc1nc3ccccc3s1)[C@H]1C(=O)O[C@H](c3ccccc3)[C@H](c3ccccc3)N1[C@@H]2c1ccc(O)cc1,0.245 (inactive)

# Experiment: CREB reporter modulators under forskolin, primary screen, cell-based, PC12, CRE-LacZ reporter, forskolin-stimulated (AID 1146);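 further: PC12 cells with 6xCRE LacZ reporter stimulated by forskolin 10 µM; beta-galactosidase reporter signal reflecting CREB driven transcription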
# Conditions: luminescence, 4.5 h, higher = more signal, called active from +8 up or from −8 down
row,Structure (SMILES),z-score
1,CCC#CCN(Cc1ccccc1Br)[C@H](/C=C/C1CC1)[C@@H](O)Cc1ccccc1,-0.835 (inactive)
2,CCCCN1CC=CC23O[C@@H]4/C=C\CCCOC(=O)C4[C@H]2C(=O)N(CCO)[C@@H]3C1=O (stereo partly drawn),-0.681 (inactive)
3,C=CCNC(=O)[C@@H]1[C@H]2C(=O)O[C@H](c3ccccc3)[C@H](c3ccccc3)N2[C@H](c2ccccc2OCCO)[C@@]12C(=O)N(C(=O)OCCOC)c1ccc(C#CC3(O)CCCCCC3)cc12,-0.965 (inactive)
4,O=C(C1N=C(c2ccc(OCCCO)cc2)N(c2ccccc2)O1)N1CCCCC1 (stereo not drawn),1.91 (inactive)
5,CN(C)CCCCCCNC(=O)[C@@H]1C[C@@H]2C(=O)N3CCC[C@H]3C(=O)N2[C@@H]1c1cccc(OCCO)c1,0.766 (inactive)
6,COC(=O)[C@@]1(Cc2ccccc2)[C@H]2c3cc(C(=O)N(C)C)n(Cc4ccc(C)o4)c3C[C@H]2CN1C(=O)c1ccccc1,0.2 (inactive)
7,O[C@@H](Cc1ccccc1)[C@@H](/C=C/C1CC1)N(CC#Cc1ccccc1)Cc1ccccc1Br,0.21 (inactive)
8,COCC(=C=CC[C@H](O)c1ccc(OCCO)cc1)CCO,-0.419 (inactive)
9,NCCCCCNC(=O)[C@H]1C[C@H]2C(=O)N3CCC[C@H]3C(=O)N2[C@H]1c1cccc(OCCO)c1,-0.0024 (inactive)
10,CCCC[C@@H]1C[C@H]1[C@@H](NC(=O)c1cccs1)c1ccccc1C(F)(F)F,1.4 (inactive)
11,CCOC(=O)C[C@H]1[C@H](OC(=O)Cc2ccc3c(c2)OCO3)[C@@H](NC(=O)C2CCCCC2)c2cc(OCCCO)ccc2N1C(=O)c1ccccc1,-1.27 (inactive)
12,COc1cc(C(O)C2C=CC3C(=O)N(C)C(=O)C3N2Nc2ccccc2)cc(OC)c1OC (stereo not drawn),-0.944 (inactive)
13,COc1ccc([Si](C)(C)[C@@H]2[C@@H](CC(=O)N3Cc4ccccc4C[C@H]3CO)O[C@]3(C(=O)N(Cc4ccc(N5C(=O)c6cccc7cccc5c67)cc4)c4ccccc43)[C@H]2C)cc1,0.972 (inactive)
14,C=CCC(OC(C)=O)[C@@H]1[C@@H](N(Cc2ccc(-c3cccc(C(F)(F)F)c3)o2)C(=O)c2ccc(-c3ccccc3)cc2)c2cc(OCCCO)ccc2N1C(=O)Cc1ccc2ccccc2c1 (stereo partly drawn),0.368 (inactive)
15,C=CCNC(=O)[C@H]1[C@@H]2C(=O)O[C@@H](c3ccccc3)[C@@H](c3ccccc3)N2[C@@H](c2ccccc2OCCO)[C@]12C(=O)N(C(=O)OCCOC)c1ccc(C#CC3(O)CCCCCC3)cc12,0.347 (inactive)
16,COc1ccc([Si](C)(C)[C@@H]2[C@@H](CCO)O[C@]3(C(=O)N(Cc4cccc(NC(=O)[C@H](C)O)c4)c4ccccc43)[C@H]2C)cc1,-1.88 (inactive)
17,CCCCC[C@H]1OC[C@@]23C=C(Br)[C@@H](CC12)[C@@]1(CO1)C3=O (stereo partly drawn),0.289 (inactive)

row,Structure (SMILES),z-score
1,C=CCN1Cc2ccccc2[C@@H]2OC(c3ccc(OCCCO)cc3)=N[C@]2(CC=C)C1=O,-0.377 (inactive)
2,Cc1ccc(NN2C(C(O)c3c(F)cccc3Cl)C=CC3C(=O)N(C4CCCCC4)C(=O)C32)cc1 (stereo not drawn),0.355 (inactive)
3,CCCCC(CC)C(O)C1C=CC2C(=O)N(c3ccccc3)C(=O)C2N1Nc1ccc(C#N)cc1 (stereo not drawn),0.176 (inactive)
4,NC(=O)[C@H]1[C@@H]2C(=O)O[C@@H](c3ccccc3)[C@@H](c3ccccc3)N2[C@@H](c2ccc(OCCO)cc2)[C@]12C(=O)Nc1ccc(C#CCCO)cc12,0.776 (inactive)
5,CCC1=C2CN(Cc3ccccc3)[C@@H](C(=O)Cc3ccccc3)C2C=CCC1 (stereo partly drawn),1.73 (inactive)
6,[N-]=[N+]=Nc1ccccc1C[C@]1(C(=O)NCC(O)CO)COC(c2ccc(OCCCO)cc2)=N1 (stereo partly drawn),-1.1 (inactive)
7,CCCC=C(CCC)[C@@H](NP(=O)(c1ccccc1)c1ccccc1)c1ccc(-c2ccccc2)cc1,1.24 (inactive)
8,CCOC(=O)C[C@H]1[C@H](OC(=O)c2ccc(C(=O)c3ccccc3)cc2)[C@@H](NC(=O)c2ccc(-c3ccccc3)cc2)c2cc(OCCCO)ccc2N1C(=O)Cc1ccc(OC)cc1,-0.539 (inactive)
9,CO[C@H]1O[C@H](CO)[C@@H](OC(=O)CCc2ccccc2)[C@@H]2OC(=O)[C@@H](Cc3ccccc3)C/C=C/C[C@H](Cc3ccccc3)C(=O)O[C@@H]12,-0.43 (inactive)
10,CCOC(=O)C1=C[C@@H](c2ccccc2)N(S(=O)(=O)c2ccc(C)cc2)[C@H]1c1ccc(OC)cc1,-0.0617 (inactive)
11,[N-]=[N+]=Nc1ccccc1C[C@]1(C(=O)NCCN2CCOCC2)COC(c2ccc(OCCCO)cc2)=N1,1.45 (inactive)
12,COc1ccc([Si](C)(C)[C@H]2[C@H](CC(=O)N3Cc4ccccc4C[C@H]3CO)O[C@@]3(C(=O)N(Cc4ccc(N5CCOC5=O)cc4)c4ccccc43)[C@@H]2C)cc1,-1.01 (inactive)
13,CS(=O)(=O)CCOC(=O)C1=CC(c2ccc(CO)cc2)=CC(C2CC2)N(Cc2sc3ccccc3c2Cl)C=C1C(=O)OCCS(C)(=O)=O (stereo not drawn),-2.66 (inactive)
14,CCCCNC(=O)c1ccc(C#CC(C)(C)C)c(OC(C)=O)c1,-0.512 (inactive)
15,O=C1C2C=CC(C(O)c3ccco3)N(Nc3ccccc3F)C2C(=O)N1c1ccccc1 (stereo not drawn),0.942 (inactive)
16,COc1cc(NN2C(C(O)c3ccco3)C=CC3C(=O)N(C)C(=O)C32)cc(OC)c1OC (stereo not drawn),1.06 (inactive)
